Source: the supplement of paper PMC13380429
A number with no mark means an inactive call.

System: Vero E6 infected with SARS-CoV-2
Test: inhibition of SARS-CoV-2 cytopathic effect; higher = more antiviral protection, active = above 15
Conditions: 48 h

SMILES | inhibition of SARS-CoV-2 cytopathic effect (1 nM) [%] | inhibition of SARS-CoV-2 cytopathic effect (8.33 nM) [%] | inhibition of SARS-CoV-2 cytopathic effect (100 nM) [%] | inhibition of SARS-CoV-2 cytopathic effect (833.33 nM) [%] | inhibition of SARS-CoV-2 cytopathic effect (10000 nM)
Cc1cccc(Oc2cnc(=O)[nH]c2)c1 [tolimidone] | -0.32 | -2.84 | -2.12 | -13.1 | 0.88%
CN1C2CCC1CC(OC(c1ccccc1)c1ccc(Cl)cc1)C2 (stereo not given) | 5.63 | 6.26 | -1.76 | -2.87 | 17.4% (active)
COc1cc(COc2cc(N)c(Cl)cc2C(=O)CCC2CCN(CCNS(C)(=O)=O)CC2)cc(OC)c1 | 0.91 | 2.62 | -0.09 | 2.63 | 28.3% (active)
CCN1C[C@]2(COC(=O)c3ccccc3N3C(=O)C[C@H](C)C3=O)CC[C@H](OC)[C@@]34[C@@H]5C[C@H]6[C@H](OC)[C@@H]5[C@](O)(C[C@@H]6OC)[C@](O)([C@@H](OC)[C@H]23)[C@@H]14 [methyllycaconitine] | -1.85 | -0.91 | 0.85 | 0.06 | -1.4%
COc1cc2c(cc1OC)-c1c(C)c3ccc(OC)c(OC)c3c[n+]1CC2 [dehydrocorydaline] | -0.53 | 0.34 | -1 | -1.37 | 0.05%
CCOC(=O)C1=C(C)NC(=S)NC1c1cccc(O)c1 (stereo not given) [monastrol] | 0.53 | -0.07 | 1.51 | 0.94 | -1.39%
CC(C)c1ccc2c(c1)CC[C@H]1[C@](C)(CN)CCC[C@]21C [lylamine] | -2.24 | 0.4 | 0.03 | -2.43 | -18.1%
Cc1sc(C)c2c1CCC=C2c1c[nH]cn1 | -1.05 | -1.35 | -1.5 | -2.81 | -2.28%
CC(NC(C)(C)C)C(=O)c1cccc(Cl)c1 (stereo not given) [bupropion] | 1.88 | 2.11 | -0.69 | -0.93 | -2.06%
CCCCC[C@H](O)/C=C/[C@H]1[C@H](O)CC(=O)[C@@H]1C/C=C\CCCC(=O)O [dinoprostone] | -2.72 | 0.16 | -4.2 | 0.3 | 0.05%
CCCn1c(=O)c2[nH]cnc2n(-c2ccc(Cl)cc2)c1=O [arofylline] | -3.55 | -1.13 | 0.16 | -6.97 | -3.81%
CC(C)NCC(O)c1cc(O)cc(O)c1 (stereo not given) [metaproterenol] | -0.95 | 3.21 | 0.75 | -1.4 | 0.75%
N[C@@H]1c2cccnc2[C@H](OC(=O)N2CCC(n3c(=O)[nH]c4ncccc43)CC2)CC[C@H]1c1cccc(F)c1F [rimegepant] | -0.34 | 1.65 | -0.46 | -1.15 | 0.55%
Cc1nc(C)c(C)nc1C [chuanxiongzine] | 2.81 | 0.85 | 2.51 | 5.75 | 1.87%
CC(C)(C(=O)NCC(F)(F)C(F)(F)F)C(=O)N[C@@H]1C(=O)Nc2ccccc2-c2ccccc21 | -4.06 | -4.36 | -4.95 | -5.35 | -3.87%
CC(C)c1cnn2c(NCc3ccccc3)cc(NCCCCCCN)nc12 | 2.49 | -1.33 | -2.16 | 1.83 | -12.8%
CC[C@@]1(O)C(=O)OCc2c1cc1n(c2=O)Cc2cc3c(CN(C)C)c(O)ccc3nc2-1 [topotecan] | 0.54 | 1.66 | -1.53 | -6.88 | -15.3%
O=C(Nc1ccncc1)C(=O)c1cn(Cc2ccc(Cl)cc2)c2ccccc12 [indibulin] | 1.08 | 1.94 | 0.77 | 0.68 | -6.21%

SMILES | inhibition of SARS-CoV-2 cytopathic effect (1 nM) [%] | inhibition of SARS-CoV-2 cytopathic effect (8.33 nM) [%] | inhibition of SARS-CoV-2 cytopathic effect (100 nM) [%] | inhibition of SARS-CoV-2 cytopathic effect (833.33 nM) [%] | inhibition of SARS-CoV-2 cytopathic effect (10000 nM)
c1ccc([C@H]2CNCc3ccccc32)cc1 [4-phenyl-1,2,3,4-tetrahydroisoquinoline] | -0.57 | 5.18 | 3.96 | 8.92 | 3%
CC(=O)Oc1ccc(C(c2ccc(OC(C)=O)cc2)c2ccccn2)cc1 [bisacodyl] | 0.11 | -1.99 | -2.25 | 1.04 | 2.49%
Oc1nc(O)c2nc(O)[nH]c2n1 [uric-acid] | -0.34 | 0.2 | -1.96 | -1.44 | -0.42%
CCOc1ccc(Cc2cc([C@@H]3O[C@H](SC)[C@@H](O)[C@H](O)[C@H]3O)ccc2Cl)cc1 [sotagliflozin] | -0.94 | -2.52 | -1.14 | -3.56 | -3.65%
Clc1ccc(CO/N=C(\Cn2ccnc2)c2ccc(Cl)cc2Cl)c(Cl)c1 [oxiconazole] | -0.54 | 0.43 | 1.05 | 0.68 | -1.24%
O=C(NOCCO)c1ccc2cncn2c1Nc1ccc(I)cc1F | -1.68 | -5.37 | -12.8 | -14.4 | -13.2%
CCOC(=O)[C@H]1O[C@@H]1C(=O)N[C@@H](CC(C)C)C(=O)NCCC(C)C [aloxistatin] | 0.43 | -1.01 | 0.39 | -0.54 | 11.2%
NCCNC(=O)c1ccc(Cl)cn1 [lazabemide] | 1.32 | -0.18 | -0.23 | -0.24 | 3.29%
O=C1OC(c2ccc(O)cc2)(c2ccc(O)cc2)c2ccccc21 [phenolphthalein] | -1.78 | 2.66 | -1.09 | -0.27 | 0.56%
C[C@@]1(O)[C@H](O)[C@@H](CO)O[C@H]1n1ccc(N)nc1=O | 5.4 | -1.76 | -3.15 | -5.49 | -2.07%
C=CC(=O)Nc1cccc(Nc2nc(Nc3ccc(N4CCN(C(C)=O)CC4)cc3OC)ncc2C(F)(F)F)c1 [rociletinib] | -0.09 | -1.67 | -0.14 | -2.42 | -11.9%
CC1CCN(CC[C@H]2CCCN2S(=O)(=O)c2cccc(O)c2)CC1 | 1.41 | 2.24 | 2.25 | 2.79 | 0.64%
O=C(Nc1ccc(N2CCC(C(=O)N3CCOCC3)CC2)cc1)c1cnc(Oc2ccccc2)nc1 | 0.64 | 1.26 | 2.38 | 1.19 | -0.78%
OCCC#Cc1nc(-c2ccc(F)cc2)c(-c2ccncc2)n1CCCc1ccccc1 | 2.21 | -1.75 | -1.41 | 0.51 | 2.27%
Nc1nc(NCCc2ccc(O)cc2)nc2nc(-c3ccco3)nn12 | 0.11 | -0.03 | -0.54 | -1.25 | -5.15%
CNC(=O)[C@@H](NC(=O)[C@H](CC(C)C)[C@H](O)C(=O)NO)C(C)(C)C [marimastat] | -4.07 | 2.33 | -5.18 | -6.93 | -13.7%
NCCCCCC(O)(P(=O)(O)O)P(=O)(O)O [neridronic-acid] | 0.84 | -0.27 | -2.11 | 2.29 | 3.47%
Fc1ccc(Cl)cc1-c1nc(Nc2ccncc2)c2nccnc2n1 | -0.85 | 0.45 | -1.96 | -3.87 | -7.46%
